Experimental data as given in PubChem BioAssay (NCI).
This is part of a sample that, as a whole, favours compounds with a hit. Of some 79,000 tested, about 15% had one in any assay. The source made the active and inactive calls. Cut-off read from the data, not from the text of the source: active = growth inhibition above about 70%; inactive = the rest.

What was measured:
[1] = NCI Yeast Anticancer Drug Screen. Data for the rad50 strain (AID 155);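 note: 0% = growth of vehicle-only cultures of the same strain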; conditions: S. cerevisiae rad50 strain growth inhibition, active compounds read high
Outline: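 A DNA repair-deficient yeast mutant serves as the test organism; compound-induced growth inhibition is calculated against vehicle-treated cells.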

[2] = NCI Yeast Anticancer Drug Screen. Data for the mec2-1 strain (AID 157); conditions: S. cerevisiae mec2-1 strain, active compounds read high
Outline: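 Mutant yeast (mec2-1) grown with compound; growth inhibition relative to vehicle control reported.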

[3] = NCI Yeast Anticancer Drug Screen. Data for the sgs1 mgt1 strain (AID 161);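 note: 0% = growth of cultures given vehicle only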; conditions: S. cerevisiae sgs1 mgt1 strain, active compounds read high
Outline: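 Growth of a repair-deficient yeast mutant was monitored after compound treatment and expressed as inhibition relative to vehicle-treated cultures.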

[4] = NCI Yeast Anticancer Drug Screen. Data for the cln2 rad14 strain (AID 165);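 note: 0% = growth equal to vehicle treated cultures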; conditions: S. cerevisiae cln2 rad14 strain, active compounds read high
Outline: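 Readout is yeast growth inhibition versus vehicle-treated controls, using a strain with cln2 and rad14 alterations exposed to compound.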

[5] = NCI Yeast Anticancer Drug Screen. Data for the bub3 strain (AID 167); conditions: S. cerevisiae bub3 mutant strain, active compounds read high
Outline: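 Inhibition values come from growth of compound-treated mutant yeast normalised to vehicle-treated controls.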

[6] = NCI Yeast Anticancer Drug Screen. Data for the mlh1 rad18 strain (AID 175); conditions: S. cerevisiae mlh1 rad18 strain growth inhibition, active compounds read high
Outline: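 Genetically defined yeast (DNA repair-deficient) exposed to compounds; growth inhibition determined relative to vehicle.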

[7] = at 5.0 µM (retest, dose inferred, filed as 0.5)
[8] = at 50.0 µM (retest, dose inferred, filed as 5.0)

Measured: growth inhibition

O=C(NO)Nc1nc(Cl)c(Cl)nc1Cl
active: [1]; [8] 97% | [1]; at 50.0 µM 90% | [2]; [8] 99% | [2]; at 50.0 µM 92.7% | [3]; [8] 99% | [3]; at 50.0 µM 90.2% | [4]; [8] 99% | [4]; at 50.0 µM 83.5% | [5]; [8] 98% | [5]; at 50.0 µM 90.3% | [6]; [8] 99% | [6]; at 50.0 µM 90.3%
inactive: [1]; [7] 16% | [2]; [7] 18% | [3]; [7] 30% | [4]; [7] 2% | [5]; [7] 6% | [6]; [7] 20%

O=C(NC1CCN(Cc2ccccc2)CC1)c1ccccc1I
inactive: [1]; [7] 48% | [2]; [7] 38% | [2]; [8] 50% | [2]; at 50.0 µM 39.9% | [5]; [7] 59% | [5]; [8] 64%
active: [1]; [8] 73% | [1]; at 50.0 µM 74.3% | [3]; [7] 80% | [3]; [8] 81% | [3]; at 50.0 µM 82.6% | [4]; [7] 83% | [4]; [8] 82% | [4]; at 50.0 µM 81% | [5]; at 50.0 µM 74% | [6]; [7] 73% | [6]; [8] 76% | [6]; at 50.0 µM 80.8%

CCN(CC)CCOc1ccc(-c2cc(-c3ccccc3)nc(N)n2)cc1
active: [1]; [8] 98% | [1]; at 50.0 µM 76.5% | [2]; [8] 99% | [2]; at 50.0 µM 79.5% | [3]; [8] 91% | [3]; at 50.0 µM 85.2% | [4]; [7] 73% | [4]; [8] 93% | [5]; [8] 92% | [5]; at 50.0 µM 81.3% | [6]; [8] 99% | [6]; at 50.0 µM 77.8%
inactive: [1]; [7] 49% | [2]; [7] 58% | [3]; [7] 44% | [4]; at 50.0 µM 59.3% | [5]; [7] 58% | [6]; [7] 55%

CCCCCCCCCCCC(=O)OCCOC(=O)CCCCCCCCCCC
inactive: [1]; [7] -8% | [1]; [8] -5% | [1]; at 50.0 µM -5.95% | [2]; [7] -1% | [2]; [8] -12% | [2]; at 50.0 µM -11.3% | [3]; [7] -22% | [3]; [8] -7% | [3]; at 50.0 µM -20.6% | [4]; [7] 1% | [4]; [8] -5% | [4]; at 50.0 µM -4% | [5]; [7] 2% | [5]; [8] -12% | [5]; at 50.0 µM -3.35% | [6]; [7] 3% | [6]; [8] -6% | [6]; at 50.0 µM 7.4%

COc1ccc(-c2nnc(C)nc2-c2ccc(OC)cc2)cc1
active: [5]; at 50.0 µM 81.6%
inactive: [1]; [7] 3% | [1]; [8] -1% | [1]; at 50.0 µM 22.1% | [2]; [7] -1% | [2]; [8] 7% | [2]; at 50.0 µM 1.2% | [3]; [7] 3% | [3]; [8] 19% | [3]; at 50.0 µM 23.2% | [4]; [7] -6% | [4]; [8] -1% | [4]; at 50.0 µM 17.6% | [5]; [7] 14% | [5]; [8] 41% | [6]; [7] 0% | [6]; [8] 2% | [6]; at 50.0 µM 13.2%

CCCCc1c2c(nc3c1CCc1cc4cc5c(nc4nc1-3)-c1nc3c(c(CCCC)c1CC5)CCCC3=O)C(=O)CCC2
active: [1]; [7] 71% | [1]; [8] 97% | [1]; at 50.0 µM 97.7% | [2]; [7] 86% | [2]; [8] 97% | [2]; at 50.0 µM 97.2% | [3]; [8] 97% | [3]; at 50.0 µM 98% | [4]; [7] 90% | [4]; [8] 96% | [4]; at 50.0 µM 95.9% | [5]; [7] 97% | [5]; [8] 96% | [5]; at 50.0 µM 97.2% | [6]; [7] 86% | [6]; [8] 96% | [6]; at 50.0 µM 97.3%
inactive: [3]; [7] 54%

CCN(CC)C(=O)CCCCC(=O)OC(C)C
inactive: [1]; [7] 0% | [1]; [8] -12% | [1]; at 50.0 µM -2.2% | [2]; [7] -2% | [2]; [8] -2% | [2]; at 50.0 µM -1.1% | [3]; [7] -6% | [3]; [8] -12% | [3]; at 50.0 µM -24% | [4]; [7] -7% | [4]; [8] -1% | [5]; [7] -3% | [5]; [8] -10% | [5]; at 50.0 µM -7.2% | [6]; [7] -1% | [6]; [8] -11% | [6]; at 50.0 µM 21.9%
active: [4]; at 50.0 µM 86.2%

Nn1c2ccccc2c2ccccc21
active: [6]; at 50.0 µM 75.1%
inactive: [1]; [7] -106% | [1]; [8] -52% | [1]; at 50.0 µM 35% | [2]; [7] -44% | [2]; [8] -53% | [2]; at 50.0 µM 11.8% | [3]; [7] -32% | [3]; [8] -25% | [3]; at 50.0 µM 8.1% | [4]; [7] -54% | [4]; [8] -77% | [4]; at 50.0 µM 12% | [5]; [7] -72% | [5]; [8] -80% | [5]; at 50.0 µM -6% | [6]; [7] -78% | [6]; [8] 6%

O=C(CC1C(=O)c2ccccc2C1=C1C(=O)c2ccccc2C1=O)c1ccccc1 (configuration not stated)
inactive: [1]; [7] -8% | [2]; [7] 22% | [3]; [7] 9% | [4]; [7] 19% | [4]; [8] 69% | [4]; at 50.0 µM 68% | [5]; [7] 11% | [6]; [7] -3%
active: [1]; [8] 71% | [1]; at 50.0 µM 81.8% | [2]; [8] 92% | [2]; at 50.0 µM 89.8% | [3]; [8] 84% | [3]; at 50.0 µM 89.3% | [5]; [8] 94% | [5]; at 50.0 µM 79.2% | [6]; [8] 95% | [6]; at 50.0 µM 74%
